Bead autofluor – counter-screen for toxin protease inhibitors: compound fluorescence; compound autofluorescence counterscreen, microsphere flow cytometry; active compounds read high; fluorescence intensity (no concentration beside the values); 3.1% of 360,000 active; AID 624483; in the data active means fluorescence intensity above about 16000; inconclusive means no clear call, values can overlap the other calls
Vc quorum ag – inducers of Vibrio cholerae quorum light production without autoinducers. V. cholerae BH1578 lux reporter, luminescence, 6 h. activation, % at 18.7 µM. 0.16% of 350,000 active; in the data active means activation mostly above about 9.7%, no sharp cut-off; inconclusive means no clear call, values can overlap the other calls; inactive means mostly below about 3.7%
BoNT A protease – blocks Botulinum neurotoxin A light chain protease | inhibition, % at 10 µM | 0.17% of 360,000 active | multiplex microsphere protease substrate cleavage, flow cytometry; further: plate controls were buffer without enzyme for full effect and enzyme alone for no effect
BJeLR viability – BJeLR cell viability loss; inhibition, % (concentration not given with the values); BJeLR (HRASV12) viability, CellTiter-Glo ATP luminescence, 48 h; 0.17% of 300,000 active; AID 1554; in the data active means inhibition above about 50%; inconclusive means no clear call, values can overlap the other calls
Anthrax LF prot – inhibitors of Bacillus anthracis lethal factor protease | 0.12% of 360,000 active | P15917 | multiplex microsphere protease cleavage assay, LF | inhibition, % at 10 µM; further: plate controls were buffer without enzyme for full effect and enzyme alone for no effect
Target sequence (P15917 whole entry, looked up): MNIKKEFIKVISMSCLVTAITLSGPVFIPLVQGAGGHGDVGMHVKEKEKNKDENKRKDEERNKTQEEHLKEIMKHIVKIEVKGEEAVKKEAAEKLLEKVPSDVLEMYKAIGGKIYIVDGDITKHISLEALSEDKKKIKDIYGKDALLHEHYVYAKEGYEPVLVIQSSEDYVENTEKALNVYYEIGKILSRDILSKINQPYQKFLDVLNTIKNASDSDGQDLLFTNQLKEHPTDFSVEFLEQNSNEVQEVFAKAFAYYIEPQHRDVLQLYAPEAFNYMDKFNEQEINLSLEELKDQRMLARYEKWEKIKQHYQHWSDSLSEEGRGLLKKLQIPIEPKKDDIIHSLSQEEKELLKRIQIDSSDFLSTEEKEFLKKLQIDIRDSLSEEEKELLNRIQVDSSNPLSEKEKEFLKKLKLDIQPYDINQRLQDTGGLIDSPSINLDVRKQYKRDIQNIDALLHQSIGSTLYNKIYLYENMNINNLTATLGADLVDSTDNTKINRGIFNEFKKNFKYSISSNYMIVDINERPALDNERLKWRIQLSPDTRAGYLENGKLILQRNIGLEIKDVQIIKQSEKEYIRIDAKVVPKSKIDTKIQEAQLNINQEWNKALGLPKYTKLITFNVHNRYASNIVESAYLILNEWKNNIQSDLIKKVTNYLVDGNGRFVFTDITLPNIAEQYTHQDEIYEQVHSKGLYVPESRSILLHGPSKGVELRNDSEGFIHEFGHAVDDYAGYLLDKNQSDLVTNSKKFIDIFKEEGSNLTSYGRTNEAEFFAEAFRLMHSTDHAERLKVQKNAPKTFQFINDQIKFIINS
BoNT-F LC inh – blocks Botulinum neurotoxin F light chain protease; Multiplex microsphere protease cleavage assay, flow cytometry; inhibition, % at 10 µM; 0.22% of 360,000 active; AID 588497; in the data active means inhibition above about 35%, passing the limit was not always enough; inconclusive means no clear call, values can overlap the other calls; further: plate controls were buffer without enzyme for full effect and enzyme alone for no effect
* = called active by the depositor; i = inactive; ? = inconclusive; · = no result given. This is a sample that favours compounds with a hit; in the whole collection about 3.7% have one here. Unless noted, no stated cut-off is given here; in the data, active means inhibition above about 30%; inconclusive means no clear call, values can overlap the other calls; inactive means below that.

SMILES	Bead autofluor	Vc quorum ag	BoNT A protease	BJeLR viability	Anthrax LF prot	BoNT-F LC inh
N#CCCN(Cc1ccccc1)C(C(=O)NC1CCCCC1)c1cc2ccccc2o1 (configuration not stated)	5602	·	-1	·	-3	-9
COC(=O)c1[nH]c2c(c1C)C(=O)CC(c1cccs1)C2 (configuration not stated)	2532	5	0	51*	-1	-3
CN1/C(=C/C(=O)c2cccs2)Sc2ccccc21	20294*	i	1	6	6	-1
Cc1cn([C@H]2C[C@H](N=[N+]=[N-])[C@@H](CO)O2)c(=O)[nH]c1=O	8916	35*	1	-15	13	-5
CNc1sc(C(=O)c2cccs2)c(N)c1-c1nc2ccccc2s1	2925	i	6	1	11	-38
CCOC(=O)C1=C(N)Oc2cc(C)oc(=O)c2C12C(=O)N1c3c(cccc32)C(C)CC1(C)C (configuration not stated)	10460	1	1	-22	0	-7
Cc1ccccc1N=C1C(=O)Nc2ccccc21	3963	·	0	·	-6	-3
Cc1c(C(=O)NNC(=O)c2csc(N3CCOCC3)n2)oc2ccc(Br)cc12	3833	-1	0	·	3	0
O=C(NC1CCCC1)C1c2ccccc2C(=O)N1CCCN1CCOCC1 (configuration not stated)	4298	0	-1	0	-7	-11
COCCNC(=O)C1(C)CCCN(C(=O)c2ccc(N(C)C)cc2)C1 (configuration not stated)	3800	0	0	·	-6	9
Cc1ccc(Oc2ccccc2/C=C2\SC(=O)N(C)C2=O)cc1	21464*	i	3	-6	1	4
CCOC(=O)CNc1c(-c2ccccc2)nc2ccc(Cl)cn12	3693	i	0	2	2	-6
CN(C)c1ccc(CNn2cnnc2SCC(=O)NC(C)(C)C)cc1	4255	-2	0	-1	-2	0
Cc1cccc2cc(C(c3nnnn3C(C)(C)C)N(Cc3ccco3)CC3CCCO3)c(=O)[nH]c12 (configuration not stated)	21568*	0	3	1	-2	4
O=C(Nc1cccc(Br)c1)c1ccn[nH]1	21776*	-5	-3	5	-4	-5
COc1cc(NCCCNC(C)C)c2nccc(C)c2c1	3432	1	3	·	-18	-51
Cc1cc2c(cc1C)[n+](C)cn2CC(O)COCc1ccccc1 (configuration not stated)	22173*	-1	3	6	-3	4
O=c1oc2cc(O)ccc2cc1-c1nc2c(s1)CCc1ccccc1-2	4485	0	47*	·	17	7
COc1ccc(CNc2ncnc(N)n2)cc1	2946	·	0	7	0	-5
COC(=O)c1c(NC(=O)c2ccn(C)n2)sc2c1CCC2	5359	0	-6	5	0	-2
COCCCn1c(SCc2nc3ccccc3c(=O)[nH]2)nc2ccccc2c1=O	3792	i	0	-29	-2	-1
COc1ccc(N2CS(=O)(=O)/C(=C/N(C)C)C2=O)cc1	20727*	i	0	-2	-3	0
N#Cc1cccc(-c2csc(C(O)c3ccc(F)cc3)n2)c1 (configuration not stated)	3741	0	0	·	-2	2
CC(C)OC(=O)c1nn2c(C(F)(F)F)cc(-c3ccc(Br)o3)nc2c1Br	20340*	i	9	10	1	10
O=C(CN1CCN(S(=O)(=O)N2CCCCC2)CC1)Nc1cc(Cl)ccc1Cl	3209	i	-3	3	0	-15
SMILES	Bead autofluor	Vc quorum ag	BoNT A protease	BJeLR viability	Anthrax LF prot	BoNT-F LC inh
COC(=O)c1ccc(C2C(C(=O)OCC(C)C)=C(C)N=C3SCCC(=O)N32)cc1 (configuration not stated)	22462*	i	0	-14	-3	-1
Cc1cc(C(=O)NCc2ccccc2)no1	15472	0	13	·	-16	17
COc1ccc(Cn2nnnc2C(c2cc3cccc(C)c3[nH]c2=O)N2CCOCC2)cc1 (configuration not stated)	10896	0	-1	-6	-3	8
CCCc1nnc(NC(=O)c2cccc(OC)c2)s1	21067*	-1	?	-15	0	8
FC(F)(F)c1nnc2sc(-c3ccncc3)nn12	19007*	i	?	-2	-5	2
CCNC(=O)C1CCCN(C(=O)c2cc(OC)c(OC)c(OC)c2)CC1 (configuration not stated)	2974	0	-1	·	-1	-4
O=C(CCC(=O)Nc1ccccc1)NNC(=O)c1cccs1	21744*	1	3	7	-5	4
Nc1nc(CN2CCN(c3ccccc3F)CC2)nc(Nc2ccccc2)n1	16781*	i	-2	-3	-1	-6
CCc1nc2c(OCc3cccc(Cl)c3)cccn2c1N(C)C(=O)C1CC1	2963	-1	0	·	-3	-6
COc1ccc(NC(=O)CSc2nnc3n2CCCCC3)cc1OC	3805	i	0	·	-3	1
COc1ccc(Oc2c(C)oc3cc(OC(=O)N4CCOCC4)ccc3c2=O)cc1	16237*	-1	-1	0	-2	1
COc1ccccc1/C=C1\SC(=S)N(CCC(=O)NCCCn2ccnc2)C1=O	5663	-2	3	78*	2	7
COc1cc(C2c3cc4c(cc3C(OC3OC5COC(c6cccs6)OC5C(O)C3O)C3COC(=O)C23)OCO4)cc(OC)c1O (configuration not stated)	4243	15	0	73*	6	3
CCOCCCNC(=O)CCNC(=O)c1cc(OC)c(OC)c(OC)c1	20238*	i	-1	-15	-4	-3
O=C(Oc1coc(CSc2nnc(NC(=O)C3CC3)s2)cc1=O)c1ccccc1	2569	-3	63*	-4	1	0
COc1ccccc1NC(=O)C1CCN(c2ncccn2)CC1	21787*	0	-1	4	-3	-2
COc1ccc(CSC(=S)NNc2ccccc2)cc1	4029	-5	0	·	-2	-4
COc1ccc(-c2cc(CNc3nc(NC(C)C)nc4cc(-c5ccccc5)sc34)on2)cc1	3050	0	3	·	2	-9
COc1ccc(-c2noc(C3CCCN(C(=O)c4cccc(C)c4)C3)n2)cc1 (configuration not stated)	4215	0	-3	-1	-12	?
O=C1C=C(O)CC2(CCCCC2)C1	5714	·	0	·	-4	0
CC1OC(CCc2cccc(Cl)c2)Cc2[nH]c(=S)[nH]c(=O)c21 (configuration not stated)	4462	·	1	·	0	2
CC(=O)NC1C(=O)N(CC(C)C)c2ccccc21 (configuration not stated)	21274*	-5	-5	6	1	-4

Assay outcomes (PubChem)
